In assay [1] the target is T1, Muscle, skeletal receptor tyrosine-protein kinase (Homo sapiens) (UniProt O15146).
T1 sequence (whole entry): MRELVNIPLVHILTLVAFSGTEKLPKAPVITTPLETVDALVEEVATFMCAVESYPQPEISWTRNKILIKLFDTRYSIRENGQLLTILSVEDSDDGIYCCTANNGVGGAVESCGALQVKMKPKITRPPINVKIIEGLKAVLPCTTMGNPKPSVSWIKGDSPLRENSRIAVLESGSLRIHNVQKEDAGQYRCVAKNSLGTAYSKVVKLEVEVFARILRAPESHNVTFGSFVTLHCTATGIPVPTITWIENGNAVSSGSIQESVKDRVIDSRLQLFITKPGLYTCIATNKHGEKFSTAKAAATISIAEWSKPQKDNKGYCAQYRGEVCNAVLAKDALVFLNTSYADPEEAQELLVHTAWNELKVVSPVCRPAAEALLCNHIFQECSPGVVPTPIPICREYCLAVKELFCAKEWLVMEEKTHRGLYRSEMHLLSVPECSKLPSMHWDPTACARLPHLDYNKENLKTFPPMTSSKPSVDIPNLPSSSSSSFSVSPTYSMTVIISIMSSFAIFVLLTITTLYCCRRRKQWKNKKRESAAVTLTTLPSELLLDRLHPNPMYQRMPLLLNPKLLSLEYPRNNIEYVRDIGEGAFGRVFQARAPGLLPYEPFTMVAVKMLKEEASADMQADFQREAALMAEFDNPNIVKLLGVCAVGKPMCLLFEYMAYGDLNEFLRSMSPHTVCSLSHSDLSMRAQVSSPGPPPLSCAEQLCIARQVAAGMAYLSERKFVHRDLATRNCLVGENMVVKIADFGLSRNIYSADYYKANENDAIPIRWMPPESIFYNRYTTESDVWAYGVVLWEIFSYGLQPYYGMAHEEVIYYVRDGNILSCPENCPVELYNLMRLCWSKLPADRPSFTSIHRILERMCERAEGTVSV
The following applies: at 1 µM.

Assay [2] deals with T1, Muscle, skeletal receptor tyrosine-protein kinase (Homo sapiens). Conditions: at 10 µM.
The target in assay [3] is T2, Serine/threonine-protein kinase Nek11 (Homo sapiens) (UniProt Q8NG66).
T2 sequence (whole entry): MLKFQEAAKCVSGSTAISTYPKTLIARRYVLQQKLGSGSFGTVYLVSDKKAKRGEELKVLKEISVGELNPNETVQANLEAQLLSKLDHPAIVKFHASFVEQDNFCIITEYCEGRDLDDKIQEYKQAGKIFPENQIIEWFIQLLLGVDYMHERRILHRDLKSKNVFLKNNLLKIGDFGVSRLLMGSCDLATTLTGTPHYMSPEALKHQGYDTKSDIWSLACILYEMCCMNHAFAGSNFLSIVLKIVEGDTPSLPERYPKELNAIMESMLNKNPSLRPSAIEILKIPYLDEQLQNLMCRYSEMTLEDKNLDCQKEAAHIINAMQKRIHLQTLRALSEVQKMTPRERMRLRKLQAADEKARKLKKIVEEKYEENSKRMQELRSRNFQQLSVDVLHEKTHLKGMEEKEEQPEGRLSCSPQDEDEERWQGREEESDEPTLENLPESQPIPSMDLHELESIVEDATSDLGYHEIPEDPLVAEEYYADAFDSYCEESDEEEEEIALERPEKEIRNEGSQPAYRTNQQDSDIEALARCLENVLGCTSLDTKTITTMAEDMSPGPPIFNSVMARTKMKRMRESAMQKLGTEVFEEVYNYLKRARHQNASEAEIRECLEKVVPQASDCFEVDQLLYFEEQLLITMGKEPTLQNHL
The following applies: at 1 µM.

Assay [4] addresses T2, Serine/threonine-protein kinase Nek11 (Homo sapiens). Conditions: at 10 µM.
The target in assay [5] is T3, Serine/threonine-protein kinase Nek2 (Homo sapiens) (UniProt P51955).
T3 sequence (whole entry): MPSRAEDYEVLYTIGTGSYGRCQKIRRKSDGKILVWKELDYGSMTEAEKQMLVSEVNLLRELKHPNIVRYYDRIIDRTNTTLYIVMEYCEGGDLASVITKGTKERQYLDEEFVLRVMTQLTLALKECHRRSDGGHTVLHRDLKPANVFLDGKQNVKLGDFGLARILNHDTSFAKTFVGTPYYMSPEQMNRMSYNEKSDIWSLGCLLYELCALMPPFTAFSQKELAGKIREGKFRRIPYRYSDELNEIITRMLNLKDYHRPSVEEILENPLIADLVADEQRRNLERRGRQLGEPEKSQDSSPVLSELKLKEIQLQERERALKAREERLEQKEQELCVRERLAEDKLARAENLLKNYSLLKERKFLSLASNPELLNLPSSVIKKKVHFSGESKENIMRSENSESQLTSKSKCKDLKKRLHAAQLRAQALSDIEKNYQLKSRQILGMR
Conditions: at 1 µM.

Assay [6] concerns the target T3, Serine/threonine-protein kinase Nek2 (Homo sapiens). Conditions: at 10 µM.
The target in assay [7] is T4, Serine/threonine-protein kinase Nek3 (Homo sapiens) (UniProt P51956).
T4 sequence (whole entry): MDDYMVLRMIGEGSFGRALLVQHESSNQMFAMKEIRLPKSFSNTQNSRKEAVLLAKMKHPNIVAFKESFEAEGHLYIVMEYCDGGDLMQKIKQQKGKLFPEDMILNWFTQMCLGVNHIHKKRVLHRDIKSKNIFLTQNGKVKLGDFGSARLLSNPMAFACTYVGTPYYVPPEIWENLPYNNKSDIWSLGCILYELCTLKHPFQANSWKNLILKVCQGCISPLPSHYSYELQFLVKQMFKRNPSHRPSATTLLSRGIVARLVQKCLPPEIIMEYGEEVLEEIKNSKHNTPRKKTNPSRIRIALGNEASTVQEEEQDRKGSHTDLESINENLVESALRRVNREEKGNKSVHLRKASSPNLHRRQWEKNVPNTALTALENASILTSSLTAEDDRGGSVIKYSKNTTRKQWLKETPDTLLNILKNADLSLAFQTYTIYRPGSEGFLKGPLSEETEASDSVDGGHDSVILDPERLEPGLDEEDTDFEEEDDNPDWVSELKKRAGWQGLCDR
The following applies: at 1 µM.

In assay [8] the target is T4, Serine/threonine-protein kinase Nek3 (Homo sapiens). The following applies: at 10 µM.
In assay [9] the target is Serine/threonine-protein kinase tousled-like 2 (Homo sapiens) (UniProt Q86UE8). Conditions: at 1 µM.
The target is the same in assay [10]. The following applies: at 10 µM.
Assay [11] addresses T5, Testis-specific serine/threonine-protein kinase 1 (Homo sapiens) (UniProt Q9BXA7).
T5 sequence (whole entry): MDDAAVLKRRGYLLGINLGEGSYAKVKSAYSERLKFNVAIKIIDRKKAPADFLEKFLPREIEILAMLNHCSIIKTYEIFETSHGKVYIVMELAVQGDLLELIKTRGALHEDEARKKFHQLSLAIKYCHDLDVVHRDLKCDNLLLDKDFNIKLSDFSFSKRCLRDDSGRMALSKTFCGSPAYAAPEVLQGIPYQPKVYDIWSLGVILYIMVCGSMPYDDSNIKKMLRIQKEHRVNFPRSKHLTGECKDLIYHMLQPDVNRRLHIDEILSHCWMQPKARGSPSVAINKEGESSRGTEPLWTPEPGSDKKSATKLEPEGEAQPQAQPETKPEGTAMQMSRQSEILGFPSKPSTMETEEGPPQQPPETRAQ
Conditions: at 1 µM.

Assay [12] addresses T5, Testis-specific serine/threonine-protein kinase 1 (Homo sapiens). The following applies: at 10 µM.
Assay [13] deals with T6, Testis-specific serine/threonine-protein kinase 2 (Homo sapiens) (UniProt Q96PF2).
T6 sequence (whole entry): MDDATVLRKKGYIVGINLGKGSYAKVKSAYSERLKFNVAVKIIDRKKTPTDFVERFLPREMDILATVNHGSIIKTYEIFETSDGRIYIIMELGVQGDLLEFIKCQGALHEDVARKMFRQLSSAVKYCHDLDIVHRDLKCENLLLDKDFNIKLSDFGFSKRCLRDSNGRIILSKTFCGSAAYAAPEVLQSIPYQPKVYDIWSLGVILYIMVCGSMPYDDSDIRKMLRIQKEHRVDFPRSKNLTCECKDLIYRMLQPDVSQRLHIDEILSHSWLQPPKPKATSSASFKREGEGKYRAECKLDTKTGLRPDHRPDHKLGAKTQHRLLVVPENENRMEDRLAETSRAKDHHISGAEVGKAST
Conditions: at 10 µM.

The target of assay [14] is T7, Tyrosine-protein kinase Tec (Homo sapiens) (UniProt P42680).
T7 sequence (whole entry): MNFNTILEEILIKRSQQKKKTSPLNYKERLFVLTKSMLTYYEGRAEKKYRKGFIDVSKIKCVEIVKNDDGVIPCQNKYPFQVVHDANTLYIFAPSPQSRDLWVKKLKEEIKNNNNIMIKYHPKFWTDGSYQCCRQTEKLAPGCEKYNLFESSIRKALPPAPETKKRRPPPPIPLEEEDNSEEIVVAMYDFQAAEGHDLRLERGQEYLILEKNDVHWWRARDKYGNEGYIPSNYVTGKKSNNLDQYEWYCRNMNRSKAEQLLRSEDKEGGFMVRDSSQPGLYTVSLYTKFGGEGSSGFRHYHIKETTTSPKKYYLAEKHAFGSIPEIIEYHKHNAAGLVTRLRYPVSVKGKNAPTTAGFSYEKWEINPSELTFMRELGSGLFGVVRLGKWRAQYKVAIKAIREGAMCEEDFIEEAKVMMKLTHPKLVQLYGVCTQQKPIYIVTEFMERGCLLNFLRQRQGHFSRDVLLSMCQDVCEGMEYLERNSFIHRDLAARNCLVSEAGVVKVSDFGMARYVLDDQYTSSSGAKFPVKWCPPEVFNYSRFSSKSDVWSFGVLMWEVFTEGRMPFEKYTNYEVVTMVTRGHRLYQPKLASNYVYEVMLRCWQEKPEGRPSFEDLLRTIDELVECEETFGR
The following applies: at 1 µM.

Assay [15] concerns the target T7, Tyrosine-protein kinase Tec (Homo sapiens). The following applies: at 10 µM.
In assay [16] the target is Angiopoietin-1 receptor (Homo sapiens) (UniProt Q02763). Conditions: at 1 µM.
Assay [17] shares this target. The following applies: at 10 µM.
Assay [18] concerns the target High affinity nerve growth factor receptor (Homo sapiens) (UniProt P04629). Conditions: at 1 µM.
For assay [19] the target is unchanged. Conditions: at 10 µM.
Assay [20] concerns the target BDNF/NT-3 growth factors receptor (Homo sapiens) (UniProt Q16620). The following applies: at 1 µM.

One may read the residual activity as the signal under treatment as a percentage of the control signal.

Sequence of High affinity nerve growth factor receptor (Homo sapiens) (P04629 33-796 limits assumed): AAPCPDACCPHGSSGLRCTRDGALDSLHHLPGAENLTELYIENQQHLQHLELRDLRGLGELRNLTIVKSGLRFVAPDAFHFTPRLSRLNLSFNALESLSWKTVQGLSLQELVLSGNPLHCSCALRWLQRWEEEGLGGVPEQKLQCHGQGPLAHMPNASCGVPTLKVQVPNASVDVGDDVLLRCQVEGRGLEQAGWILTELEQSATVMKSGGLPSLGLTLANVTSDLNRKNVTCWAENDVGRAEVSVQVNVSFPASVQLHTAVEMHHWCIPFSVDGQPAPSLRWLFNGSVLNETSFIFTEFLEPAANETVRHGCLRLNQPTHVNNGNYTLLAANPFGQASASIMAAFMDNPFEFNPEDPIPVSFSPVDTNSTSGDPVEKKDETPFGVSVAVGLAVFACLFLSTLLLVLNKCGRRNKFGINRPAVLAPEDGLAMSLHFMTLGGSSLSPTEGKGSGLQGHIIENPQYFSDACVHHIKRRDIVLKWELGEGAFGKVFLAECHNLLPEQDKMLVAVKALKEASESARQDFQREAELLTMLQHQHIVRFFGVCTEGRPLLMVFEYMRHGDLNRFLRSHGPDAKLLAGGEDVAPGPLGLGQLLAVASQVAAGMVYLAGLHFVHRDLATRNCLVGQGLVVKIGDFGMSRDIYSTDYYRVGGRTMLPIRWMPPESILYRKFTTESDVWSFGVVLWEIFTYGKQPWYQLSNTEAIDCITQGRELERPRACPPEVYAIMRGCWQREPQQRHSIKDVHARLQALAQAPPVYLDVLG
Sequence of Angiopoietin-1 receptor (Homo sapiens) (Q02763 whole entry): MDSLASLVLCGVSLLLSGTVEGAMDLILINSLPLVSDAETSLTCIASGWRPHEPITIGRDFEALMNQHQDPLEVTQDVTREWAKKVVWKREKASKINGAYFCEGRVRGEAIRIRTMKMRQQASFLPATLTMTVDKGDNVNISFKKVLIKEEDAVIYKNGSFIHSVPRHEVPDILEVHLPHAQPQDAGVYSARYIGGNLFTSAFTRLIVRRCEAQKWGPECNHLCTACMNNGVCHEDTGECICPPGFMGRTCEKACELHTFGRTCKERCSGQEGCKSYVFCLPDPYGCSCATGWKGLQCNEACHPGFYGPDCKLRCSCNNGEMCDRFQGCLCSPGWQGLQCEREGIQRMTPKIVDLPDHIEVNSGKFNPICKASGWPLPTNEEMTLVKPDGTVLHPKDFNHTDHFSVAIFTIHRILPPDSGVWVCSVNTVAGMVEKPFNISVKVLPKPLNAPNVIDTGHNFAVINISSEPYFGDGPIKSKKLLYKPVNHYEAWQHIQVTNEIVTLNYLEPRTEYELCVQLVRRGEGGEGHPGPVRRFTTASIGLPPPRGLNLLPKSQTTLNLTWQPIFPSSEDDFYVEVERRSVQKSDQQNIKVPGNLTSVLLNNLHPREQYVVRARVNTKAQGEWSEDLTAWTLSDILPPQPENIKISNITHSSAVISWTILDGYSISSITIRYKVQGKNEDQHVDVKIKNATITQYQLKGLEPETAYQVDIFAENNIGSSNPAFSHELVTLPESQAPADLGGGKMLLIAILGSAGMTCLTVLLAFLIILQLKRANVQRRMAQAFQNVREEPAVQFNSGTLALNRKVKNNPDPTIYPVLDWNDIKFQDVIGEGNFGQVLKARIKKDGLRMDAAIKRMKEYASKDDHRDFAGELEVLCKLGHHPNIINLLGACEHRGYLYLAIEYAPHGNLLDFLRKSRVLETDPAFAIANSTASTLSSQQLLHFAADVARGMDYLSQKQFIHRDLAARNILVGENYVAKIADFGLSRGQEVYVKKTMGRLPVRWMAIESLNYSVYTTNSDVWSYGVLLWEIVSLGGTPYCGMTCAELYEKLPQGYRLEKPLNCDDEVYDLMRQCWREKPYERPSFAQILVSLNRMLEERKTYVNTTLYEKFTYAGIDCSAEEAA
Sequence of BDNF/NT-3 growth factors receptor (Homo sapiens) (Q16620 32-822 limits assumed): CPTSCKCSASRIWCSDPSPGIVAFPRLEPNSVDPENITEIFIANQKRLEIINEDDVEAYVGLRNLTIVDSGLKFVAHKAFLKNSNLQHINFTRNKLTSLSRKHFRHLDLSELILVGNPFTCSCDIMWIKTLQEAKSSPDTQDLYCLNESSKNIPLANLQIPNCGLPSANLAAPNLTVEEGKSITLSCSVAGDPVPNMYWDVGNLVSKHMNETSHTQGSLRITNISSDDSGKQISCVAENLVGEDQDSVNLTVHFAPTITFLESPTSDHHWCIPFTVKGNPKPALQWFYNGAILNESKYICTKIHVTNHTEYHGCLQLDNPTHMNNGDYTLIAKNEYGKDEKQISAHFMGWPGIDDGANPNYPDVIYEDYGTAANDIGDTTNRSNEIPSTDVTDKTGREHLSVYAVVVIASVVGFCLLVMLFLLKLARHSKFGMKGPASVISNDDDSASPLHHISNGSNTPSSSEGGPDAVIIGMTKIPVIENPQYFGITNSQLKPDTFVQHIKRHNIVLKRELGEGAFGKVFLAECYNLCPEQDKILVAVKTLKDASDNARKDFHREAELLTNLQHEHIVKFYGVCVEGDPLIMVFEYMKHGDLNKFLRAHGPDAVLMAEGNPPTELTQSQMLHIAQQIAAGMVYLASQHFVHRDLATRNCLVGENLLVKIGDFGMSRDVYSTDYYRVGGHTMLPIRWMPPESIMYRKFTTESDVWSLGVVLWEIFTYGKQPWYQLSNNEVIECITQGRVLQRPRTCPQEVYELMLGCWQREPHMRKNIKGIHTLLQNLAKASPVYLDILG
Sequence of Serine/threonine-protein kinase tousled-like 2 (Homo sapiens) (Q86UE8 whole entry, looked up): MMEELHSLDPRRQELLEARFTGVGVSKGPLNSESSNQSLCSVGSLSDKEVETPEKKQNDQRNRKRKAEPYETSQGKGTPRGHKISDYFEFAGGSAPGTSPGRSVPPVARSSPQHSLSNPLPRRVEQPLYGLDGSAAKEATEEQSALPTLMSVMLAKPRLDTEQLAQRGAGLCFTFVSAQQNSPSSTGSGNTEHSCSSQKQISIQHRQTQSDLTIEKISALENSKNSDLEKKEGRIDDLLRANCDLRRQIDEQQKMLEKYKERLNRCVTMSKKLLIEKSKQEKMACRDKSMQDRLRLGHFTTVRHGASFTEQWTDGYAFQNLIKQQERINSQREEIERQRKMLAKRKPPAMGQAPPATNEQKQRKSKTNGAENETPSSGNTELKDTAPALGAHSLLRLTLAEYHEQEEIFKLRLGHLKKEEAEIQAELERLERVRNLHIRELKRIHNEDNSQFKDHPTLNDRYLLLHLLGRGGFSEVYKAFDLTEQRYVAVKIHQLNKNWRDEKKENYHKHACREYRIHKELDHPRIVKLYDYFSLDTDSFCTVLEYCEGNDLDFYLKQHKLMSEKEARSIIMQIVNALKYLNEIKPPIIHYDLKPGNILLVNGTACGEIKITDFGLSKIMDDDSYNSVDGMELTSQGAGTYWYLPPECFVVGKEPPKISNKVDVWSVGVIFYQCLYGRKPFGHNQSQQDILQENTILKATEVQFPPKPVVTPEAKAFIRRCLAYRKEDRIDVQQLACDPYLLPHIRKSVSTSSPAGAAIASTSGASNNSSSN

For the compound `N#C/C(=C(\N)Sc1ccc(N)cc1)c1ccccc1C(F)(F)F`, the residual activity in assay [1] stood at 86%; in assay [2], 84%; in assay [3], 64%; in assay [4] it was 68%; in assay [5], 93%; in assay [6] it was 91%. In addition, the residual activity in [7] was 75%; in assay [8], 103%; in [9], 98%; in assay [10], 93%; in assay [11] it was 99%; in assay [12], 82%. For the same compound, the residual activity in assay [13] was 67%; in assay [14], 93%; in assay [15] it was 63%; in assay [16], 111%; in assay [17], 87%; in [18] it was 90%. The residual activity in [19] worked out at 85%; in assay [20] it was 78%.

Regarding `Nc1nc(Nc2ccc(S(N)(=O)=O)cc2)nn1C(=S)Nc1c(F)cccc1F`, the residual activity in assay [1] was determined as 0%; in [2], 0%; in assay [3], 51%; in [4] it was 30%; in [5] it was 91%; in assay [6], 71%. Further, the residual activity is 6% in assay [7]; 3% in assay [8]; 4% in [9]; -1% in assay [10]; 16% in assay [11]; 12% in assay [12]. The residual activity in [13] was 12%; in [14] it was 78%; in assay [15], 23%; in [16], -1%; in assay [17] it was -2%; in [18] it was 0%. Besides, the residual activity in assay [19] is -1%; in assay [20], 0%.

Turning to `CO[C@H]1C[C@@H]2CC[C@@H](C)[C@@](O)(O2)C(=O)C(=O)N2CCCC[C@H]2C(=O)O[C@H]([C@H](C)C[C@@H]2CC[C@@H](O)[C@H](OC)C2)CC(=O)[C@H](C)/C=C(\C)[C@@H](O)[C@@H](OC)C(=O)[C@H](C)C[C@H](C)/C=C/C=C/C=C/1C`, the residual activity in assay [1] was found to be 87%; in assay [2], 86%; in assay [3], 97%; in [4], 112%; in assay [5] it was 83%; in assay [6], 81%. In addition, the residual activity in [7] was found to be 113%; in assay [8] it was 64%; in [9], 92%; in assay [10], 83%; in assay [11], 86%; in [12], 80%. In addition, the residual activity in assay [13] was determined as 106%; in assay [14], 96%; in assay [15], 90%; in [16], 79%; in assay [17], 96%; in [18] it was 89%. Also, the residual activity was 41% in [19] and 102% in assay [20].

With `COc1ccc(S(=O)(=O)N(CCO)c2ccccc2CN(C)C/C=C/c2ccc(Cl)cc2)cc1`, the residual activity in assay [1] is 79%; in [2], 79%; in assay [3] it was 95%; in assay [4], 109%; in assay [5], 105%; in assay [6] it was 102%. Besides, the residual activity in assay [7] was determined as 80%; in assay [8], 92%; in assay [9] it was 92%; in [10] it was 85%; in assay [11] it was 97%; in assay [12], 81%. In addition, the residual activity is 86% in assay [13]; 102% in [14]; 36% in [15]; 118% in assay [16]; 66% in assay [17]; 87% in assay [18]. Moreover, the results for the residual activity in [19] and in [20] were 47% and 86%, respectively.

As for `CCC(=O)Nc1ccc2ncnc(Nc3cccc(Br)c3)c2c1`, the residual activity turned out to be 96% in assay [1]; 84% in [2]; 84% in assay [3]; 92% in assay [4]; 73% in assay [5]; 99% in [6]. Further, the residual activity in assay [7] stood at 109%; in [8], 98%; in assay [9], 103%; in [10] it was 92%; in [11], 93%; in assay [12], 90%. Besides, the residual activity in assay [13] amounted to 102%; in assay [14], 86%; in assay [15] it was 90%; in assay [16], 81%; in assay [17], 70%; in assay [18] it was 97%. Besides, the residual activity turned out to be 96% in assay [19] and 77% in assay [20].

For the origin of these results see ChEMBL document CHEMBL2218924, “A broad activity screen in support of a chemogenomic map for kinase signalling research and drug discovery” (Biochem J, 2013).
